Test results as given in PubChem BioAssay.

Test: growth suppression of yeast trafficking mutant, preliminary HTS, modulators of trafficking downstream of Golgi apparatus project, 1536-format plate, OD 615 nm (AID 637)
Settings: yeast transport mutant growth, absorbance 615 nm, 18 h; stronger effect = higher value; in the data active means inhibition above about 30%; inactive means the rest

inhibition, inactive:
COc1ccc(C2/C(=C(/O)c3cnn(-c4ccccc4)c3C)C(=O)C(=O)N2CCN(C)C)cc1OC (stereo unspecified) -2.54%
COCCN(C(=O)Cn1nnc2ccccc21)C(C(=O)NC1CCCC1)c1cc(OC)ccc1OC (stereo unspecified) -4.92%
O=C(OCC(=O)N1CCc2ccccc21)C1=COCCO1 -0.32%
O=C(CCn1c(=O)sc2ccccc21)NC1=NCCS1 -6.72%
CC(C)COC(=O)C1[C@H]2C(=O)N(Cc3cccs3)C[C@]23C=C[C@H]1O3 (stereo partly specified) -2.33%
O=C(Cn1nnc(-c2cccc(C(F)(F)F)c2)n1)NC(=O)NCc1ccco1 -1.82%
Cn1c(=O)c(C(=O)Nc2cccnc2)c(O)c2ccccc21 2.46%
O=S(=O)(c1cccc(-c2nnco2)c1)N1CCCC1 -7.42%
CCOc1ccc2c(c1)sc1nc(C(=O)OC)cc(=O)n12 -6%
O=C(c1cccn2c(=O)c3cc(Cl)ccc3nc12)N1CCOCC1 -5.32%
CC1(C)CNC(=O)CC(C)(C)N1O 0%
O=C(CSc1nnnn1C1CCCC1)Nc1cccc(NC(=O)c2ccco2)c1 -2.17%
Cc1onc(-c2ccccc2)c1C(=O)Nc1ccnn1C1CCCCC1 -2.95%
O=C1C(c2ccncc2)=C(O)c2ccccc21 12.7%
CC(NC(=O)Cc1cccs1)c1ccc2c(c1)OCO2 (stereo unspecified) -0.66%
O=C(c1cnn2c(C(F)F)cc(C3CC3)nc12)N1CCOCC1 -10.2%
